Data on 43 compounds can be found in PubChem BioAssay AID743279 (National Center for Advancing Translational Sciences (NCATS), 2014).

Hit rate of the full screen: of about 360,000 compounds, about 17,000 (4.7%) were called active. Another 5% or so got no clear call; they are omitted. Only a selection was taken, and actives are over-represented in it overall. Values without a mark were called inactive. No stated cut-off is given here; in the data, active means activity change below about -50%; inconclusive means mostly about -30% to -49%; inactive means weaker than that.
On the % scale 0 is the no-effect control and ±100 the full control effect.

This assay can be described thus: qHTS for Inhibitors of Inflammasome Signaling: IL-1-beta AlphaLISA Primary Screen. The note with it: THP-1 LPS/ATP IL-1B secretion, 16 h, at 57.5 µM, stronger effect = lower value. The text has this: Inflammasomes are a set of intracellular multi-protein complexes that enable autocatalytic activation of inflammatory caspases and drive the innate immune response to counter harmful agents. […] A qHTS assay, based on AlphaLISA technology, was developed to screen the Molecular Libraries Small Molecule Repository (MLSMR) to look for novel inflammasome inhibitors. The assay detects IL-1B using AlphaLISA anti-IL-1B acceptor and donor beads. A decreased emission signal, indicating reduced IL-1B secretion, is the desired outcome for this assay. NIH Chemical Genomics Center [NCGC] NIH Molecular Libraries Probe Centers Network [MLPCN] MLPCN Grant: MH095513 Assay Provider: Shyam Biswal Ph.D., Johns Hopkins University Immunity. 2012 Jul 27;37(1):85-95. PMID: 22819042 [2] Curr Pharm Des. 2012;18(16):2320-8. PMID: 22390695
Three microliters containing 3000 THP-1 cells were dispensed into the wells of solid, white, tissue culture treated Greiner 1,536-well plates. Library compounds and positive control, Glyburide, were pin-transferred (23 nL) by a Kalypsys pin-tool equipped with a 1,536-pin array, resulting in final compound concentration ranges of 2.5 nM to 57.5 uM. After 1 hr of cell culture incubation (37 °C, 5% CO2), 1 microL of 1 microg/mL lipopolysaccharide (250 ng/mL, final) and 5 mM ATP (1.25 mM, final) were added to stimulate the cells. After 16 hr of cell culture incubation with the compounds, 1.5 uL of anti-IL-1B acceptor beads (6 ug/mL, final) and biotinylated antibody (0.6 nM, final) were added to the plate, followed by a 1 hr incubation at ambient temperature. To detect the secreted IL-1B, 1.5 uL of AlphaLISA SA-Donor beads (24 ug/mL, final) were added, followed by 30 min of incubation in the dark at ambient temperature. The AlphaLISA signal was read by a PerkinElmer EnVision plate reader with an ultrasensitive luminescence detector and 1536 Plate HTS AlphaScreen aperture (excitation of 680nm and emission of 615nm).
For `CC(=O)NCC1=C(c2ccc3ccccc3c2)C[C@@H]2CC[C@H]1N2Cc1ccco1`, the activity change was -3.75%. Turning to `CCC1(CC(C)c2ccccc2)C(=O)NC(=O)NC1=O` (stereo not drawn), the activity change was -0.699%. Next, `O=C1NCN(c2ccccc2)C12CCN(C(c1cccs1)c1nnnn1C1CCCCC1)CC2` (stereo not drawn): -18.5%. Next, `COC(=O)C1=C(c2ccc(OCc3ccccc3)cc2)C[C@@H]2CC[C@H]1N2C(=O)NCc1ccc(Cl)cc1`: 4.2%; `C[N+]12CN3CN(CN(C3)C1)C2`: 1.54%; `CCC1(C)CC(CCNCc2ccc(N(C)C)cc2)(c2ccc(F)cc2)CCO1` (stereo not drawn): -72.1% (active).

`CCC(C)(O)C(=O)OC1C(=O)OC2CC3C(C)=CC(=O)C(O)C3(C)C3C4(O)OCC23C1C(C)C4O` (stereo not drawn): the activity change is -100% (active).

Turning to `COc1ccc(CCn2c(O)c(C=NCCCn3ccnc3)c(=O)[nH]c2=O)cc1OC`, the activity change is 43.4%. On to `CCOC(=O)c1cccc(C2=C(CNC(=O)c3ccncc3)[C@H]3CC[C@@H](C2)N3Cc2ccccc2)c1`, for which the activity change was 41.7%.

In the case of `CC(CC(C#N)(c1ccccc1)c1ccccc1)N1CCCCC1` (stereo not drawn), the activity change is -2.29%. As to `CCOC(=O)C1(c2ccccc2)CCN(CC(O)c2ccc(NC(C)=O)cc2)CC1` (stereo not drawn), the activity change is -10.2%. With `CCOC(=O)CC(SP1(=S)OCC2(CCCCO2)C(C2CCCCO2)O1)C(=O)OCC` (stereo not drawn), the activity change is 17.2%. For `O=c1[nH]c(=S)n(C2CC2)c(O)c1/C=N/N1CCOCC1`, the activity change was 33.5%.

With `O=C(CCNS(=O)(=O)c1ccccc1)Nc1ccc(Cl)cc1C(=O)c1ccccc1`, the activity change was -63% (active).

As for `COC1C(O)C(C)OC(OC2CCC3(C=O)C(CCC4C3CCC3(C)C(C5=CC(=O)OC5)CCC43O)C2)C1O` (stereo not drawn), the activity change is -68% (active). Turning to `CC(Cc1ccccc1)NC=O` (stereo not drawn), the activity change is 16%.

In the case of `COC(=O)C1=C(c2ccc(OCc3ccccc3)cc2)C[C@@H]2CC[C@H]1N2C(=O)NCc1cccc(F)c1`, the activity change is -12.8%. Turning to `Cc1ccc(C(C)C)c(OCC(=O)N2CCN(CC(=O)N3CCOCC3)CC2)c1`, the activity change is -9.54%.

For `CNP1(NC)=Nc2nn(-c3ccccc3)c(N)c2C(c2ccccc2)=N1`, the activity change is -24.6%. Next, `Cc1ccnc(-n2c(C)cc(/C=C3\C(=O)NC(=S)N(C)C3=O)c2C)c1`: -79.4% (active); `COc1ccc(CNCCc2c[nH]c3ccccc23)cc1OC`: -24.9%; `CNC(=O)N(C)c1nnc(C(C)(C)C)s1`: 17.7%. Next, `COC(=O)CN(CCCl)P1(=O)OCCCN1CCCl` (stereo not drawn): 41.8%; `COc1ccc(-c2nn(CCC#N)cc2C(=O)O)cc1`: 10.5%.

Take `S=C(NCCc1ccccc1)N1Cc2cc(N3CCOCC3)ccc2-n2nncc2C1`: the activity change was -27%. As to `COCc1cc(OC(=O)N(C)C)nc(-c2ccc(C)c(Cl)c2)n1`, the activity change is -2.68%. For `COc1ccc(-n2nnnc2C(c2cccc3ccccc23)N2CCC(n3c(=O)[nH]c4ccccc43)CC2)cc1` (stereo not drawn), the activity change is -8.75%. Next, `N#CC1=C(N)Oc2c(c(=O)oc3ccccc23)C1c1ccccc1OC(=O)c1cccs1` (stereo not drawn): -86.1% (active); `O=c1[nH]c2ccccc2n1C1CCN(C(c2ccccc2)c2nnnn2Cc2ccccc2)CC1` (stereo not drawn): -56.7% (active). Next, `Nc1ccc(Cc2ccc(N)c(Cl)c2)cc1Cl`: -24.6%; `O=c1c2ccccc2nc(CBr)n1-c1ccc(Cl)cc1`: -7.74%. Next, `C[C@@]1([C@@H](NP(=O)(c2ccccc2)c2ccccc2)c2ccccc2)C[C@H]1CCO`: -4.2%.

Consider `O=C(CCN1CCCCC1)NCC(=O)Nc1ccc(Br)cc1C(=O)c1ccccc1`, for which the activity change was -10.3%.

Regarding `CCCCCCCCCCCCn1ccc(=N)cc1`, the activity change was -100% (active). As for `O=C(CCC(=O)N1C[C@H]2C[C@@H](C1)c1cccc(=O)n1C2)NCc1ccccc1C(F)(F)F`, the activity change was -1.41%. Next, `OC1/C(=C/c2ccc(C(F)(F)F)cc2)N2CCC1CC2` (stereo not drawn): 22.5%; `Clc1ccc2nc3c(c(-c4ccccc4)c2c1)CNCC3`: -57% (active); `Cc1cc(C)c2c(c1)NP(=S)(c1ccccc1)N2` (stereo not drawn): -11.4%. On to `c1cc2c(c(NC3=NCCCS3)c1)CCCC2`, for which the activity change is -2.25%. For the compound `COc1ccc(-c2nc(CS(=O)CC(=O)N3CCC4(CC3)OCCO4)c(C)o2)cc1` (stereo not drawn), the activity change was -1.15%. For the compound `COc1ccc(C2C=C(C)Oc3c2c(=O)oc2ccccc32)cc1OC` (stereo not drawn), the activity change is 7.28%. Regarding `C[C@]12CC[C@H](O)C[C@H]1CC[C@@H]1C2CC[C@]2(C)[C@@H](C3=CC(=O)OC3)[C@@H](O)C[C@]12O` (stereo partly drawn), the activity change was -21.6%.

Take `CCOC(=O)C1SC2(C(F)(F)C(F)F)CC1(O)c1c(c(OC)c3occc3c1OC)O2` (stereo not drawn): the activity change was 0%.
